Source: PubChem BioAssay
Calls of active or inactive are those of the source.

What was measured:
[1] = small molecules captured by biotinylated probe aFSTL3 – biochemical, small-molecule microarray, fluorescence 635/667, stem cell growth factor project, primary screen (AID 1064); details: higher = more signal;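 further: measures binding of the biotinylated anti-FSTL3 antibody to printed compounds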
[2] = binders from COS7 lysate, DM2A8 probe, primary screen, torsin A project, cell lysate, small-molecule microarray, fluorescence 635/667 (AID 1065); details: higher = more signal, COS7 lysate expressing mutant human TOR1A
[3] = small molecules captured by biotinylated probe aFGF2 – biochemical, small-molecule microarray, fluorescence 635/667, stem cell growth factor project, primary screen (AID 1067); details: higher = more signal;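 further: measures binding of biotinylated aFGF2 protein to printed compounds on slides; z-score merges feature fluorescence and signal-to-noise across triplicate slides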
[4] = small molecules captured by biotinylated probe aFGF10 – biochemical, small-molecule microarray, fluorescence 635/667, stem cell growth factor project, primary screen (AID 1071); details: higher = more signal;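 further: score merges 667 nm spot intensity and signal to noise from triplicate slides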
[5] = biological target: Neurogenic locus notch homolog protein 2 (Homo sapiens) (UniProt Q04721); assay: small molecules binding Notch2 protein – biochemical, small-molecule microarray, 635 nm fluorescence, stem cell growth factors, primary screen (AID 1073); details: higher = more signal
[6] = biological target: Pro-neuregulin-1, membrane-bound isoform (Homo sapiens) (UniProt Q02297); assay: small molecules binding neuregulin-1 protein – biochemical, small-molecule microarray, fluorescence 635/667, psychiatric disease protein project, primary screen (AID 1075); details: NRG1 binding, 635 nm fluorescence, higher = more signal;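 further: score combines 667 nm spot fluorescence with signal to noise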
Pro-neuregulin-1, membrane-bound isoform (Homo sapiens), sequence (Q02297 whole entry, looked up, the tested form may be a part, canonical isoform): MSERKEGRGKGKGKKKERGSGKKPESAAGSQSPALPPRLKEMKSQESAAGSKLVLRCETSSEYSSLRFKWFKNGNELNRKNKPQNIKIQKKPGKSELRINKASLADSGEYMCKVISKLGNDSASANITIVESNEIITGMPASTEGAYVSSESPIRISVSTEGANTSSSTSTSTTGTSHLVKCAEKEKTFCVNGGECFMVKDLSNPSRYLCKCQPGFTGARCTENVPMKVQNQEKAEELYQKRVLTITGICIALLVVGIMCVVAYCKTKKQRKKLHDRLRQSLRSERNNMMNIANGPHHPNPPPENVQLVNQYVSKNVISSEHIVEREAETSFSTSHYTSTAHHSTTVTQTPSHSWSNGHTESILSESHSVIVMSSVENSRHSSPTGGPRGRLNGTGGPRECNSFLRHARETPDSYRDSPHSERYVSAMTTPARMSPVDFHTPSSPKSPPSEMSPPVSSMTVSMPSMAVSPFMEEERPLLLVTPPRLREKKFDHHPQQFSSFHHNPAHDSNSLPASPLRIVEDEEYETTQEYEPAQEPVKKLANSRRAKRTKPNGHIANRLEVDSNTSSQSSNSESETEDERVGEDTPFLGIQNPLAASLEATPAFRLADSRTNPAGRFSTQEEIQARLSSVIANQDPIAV

[7] = test system: Neuregulin-1 EGF-like domain; assay: small molecules binding NRG1 EGF domain – biochemical, small-molecule microarray, 635 nm fluorescence, primary screen (AID 1081); details: higher = more signal;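 further: binding of the protein to compounds printed on small-molecule microarray slides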
[8] = FRG1 expression reporter modulators in myotubes – cell-based, C2C12 myotubes, firefly/Renilla luciferase, luminescence, FRG1 inhibition for FSHD, primary screen (AID 1084); details: FRG1 promoter luciferase, higher = more signal, called active from +8 up or from −8 down
[9] = small molecules captured by biotinylated probe aFST – biochemical, small-molecule microarray, fluorescence 635/667, stem cell growth factor project, primary screen (AID 1086); details: higher = more signal;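 further: score merges 667 nm fluorescence with signal-to-noise of each printed compound spot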
[10] = binders of probe aHhip on microarray, primary screen, stem cell growth factor project, biochemical, small-molecule microarray, fluorescence 635/667 (AID 1087); details: higher = more signal;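 further: score merges spot fluorescence at 667nm with spot signal to noise ratio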
[11] = test system: PRMT1 (protein arginine N-methyltransferase 1); assay: small molecules binding arginine methyltransferase PRMT1 – biochemical, small-molecule microarray, 635 nm fluorescence, primary screen (AID 1088); details: higher = more signal;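 further: binding of Prmt1 protein to compounds spotted on small-molecule microarray slides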
[12] = growth effects on S. cerevisiae YJM789 – YJM789 clinical isolate, OD600, 24 h, basal, primary screen (AID 1089); details: higher = more signal, called active from +8 up or from −8 down;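 further: growth of clinical yeast isolate S. cerevisiae YJM 789 seeded 1000 cells per well; test concentration not given here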
[13] = S. pombe growth modifiers, basal conditions – strain 972, OD600, 24 h, no modulator, primary screen (AID 1090);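 further: basal condition with compound alone and no growth modifier present; test concentration not given here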; details: S. pombe 972 growth, higher = more signal, called active from +8 up or from −8 down
[14] = budding yeast growth modifiers under rapamycin – strain BY4716, OD600, 96 h, primary screen (AID 1091); further: test concentration not given here; details: S. cerevisiae BY4716 + rapamycin, higher = more signal, called active from +8 up or from −8 down
[15] = biological target: Torsin-1A-interacting protein 2 (Homo sapiens) (UniProt Q8NFQ8); assay: small molecules binding lysate-expressed LULL1 – cell lysate, human LULL1 lysate, 635/667 nm fluorescence, primary screen (AID 1092); details: small-molecule microarray, hLULL1 lysate binding, 635 nm fluorescence; higher = more signal;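 further: probe is lysate of COS7 cells overexpressing human LULL1; score merges per-feature 667 nm fluorescence with signal-to-noise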
Torsin-1A-interacting protein 2 (Homo sapiens), sequence (Q8NFQ8 whole entry, looked up): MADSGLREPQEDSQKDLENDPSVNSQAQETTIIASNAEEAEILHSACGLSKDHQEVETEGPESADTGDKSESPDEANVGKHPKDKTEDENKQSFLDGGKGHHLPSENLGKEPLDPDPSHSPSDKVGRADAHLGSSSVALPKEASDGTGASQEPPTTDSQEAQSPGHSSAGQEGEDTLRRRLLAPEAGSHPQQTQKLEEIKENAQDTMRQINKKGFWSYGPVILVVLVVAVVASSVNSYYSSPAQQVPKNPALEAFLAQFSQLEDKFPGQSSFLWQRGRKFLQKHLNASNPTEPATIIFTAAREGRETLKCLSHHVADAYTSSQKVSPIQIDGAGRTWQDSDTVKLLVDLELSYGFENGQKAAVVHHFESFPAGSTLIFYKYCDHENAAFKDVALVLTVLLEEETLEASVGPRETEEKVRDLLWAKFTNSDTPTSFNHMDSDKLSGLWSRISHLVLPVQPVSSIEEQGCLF

[16] = optical density change of DRC41 E. coli – strain DRC41, OD650, 24 h, E. coli filamentation project, primary screen (AID 1093);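 further: MC1000 strain lacking acrAB efflux and sulA so SOS filamentation is blocked; test concentration not given here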; details: E. coli DRC41 growth, higher = more signal, called active from +8 up or from −8 down
[17] = probe aLefty2 binding to arrayed compounds – biochemical, biotinylated probe, 635/667 nm fluorescence, primary screen (AID 1094); details: small-molecule microarray, higher = more signal;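 further: score merges spot fluorescence near 667 nm with spot signal-to-noise ratio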
[18] = test system: Noggin (protein binding on small-molecule microarray); assay: small molecules binding Noggin protein – biochemical, 635/667 nm fluorescence, primary screen (AID 1095); details: 635 nm fluorescence, higher = more signal;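 further: score merges 667 nm feature fluorescence with signal to noise over triplicate slides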
[19] = biological target: Neurogenic locus notch homolog protein 3 (Homo sapiens) (UniProt Q9UM47); assay: small molecules binding NOTCH3 protein – biochemical, 635/667 nm fluorescence, primary screen (AID 1096); details: small-molecule microarray, 635 nm fluorescence, higher = more signal
Neurogenic locus notch homolog protein 3 (Homo sapiens), sequence (Q9UM47 whole entry, looked up): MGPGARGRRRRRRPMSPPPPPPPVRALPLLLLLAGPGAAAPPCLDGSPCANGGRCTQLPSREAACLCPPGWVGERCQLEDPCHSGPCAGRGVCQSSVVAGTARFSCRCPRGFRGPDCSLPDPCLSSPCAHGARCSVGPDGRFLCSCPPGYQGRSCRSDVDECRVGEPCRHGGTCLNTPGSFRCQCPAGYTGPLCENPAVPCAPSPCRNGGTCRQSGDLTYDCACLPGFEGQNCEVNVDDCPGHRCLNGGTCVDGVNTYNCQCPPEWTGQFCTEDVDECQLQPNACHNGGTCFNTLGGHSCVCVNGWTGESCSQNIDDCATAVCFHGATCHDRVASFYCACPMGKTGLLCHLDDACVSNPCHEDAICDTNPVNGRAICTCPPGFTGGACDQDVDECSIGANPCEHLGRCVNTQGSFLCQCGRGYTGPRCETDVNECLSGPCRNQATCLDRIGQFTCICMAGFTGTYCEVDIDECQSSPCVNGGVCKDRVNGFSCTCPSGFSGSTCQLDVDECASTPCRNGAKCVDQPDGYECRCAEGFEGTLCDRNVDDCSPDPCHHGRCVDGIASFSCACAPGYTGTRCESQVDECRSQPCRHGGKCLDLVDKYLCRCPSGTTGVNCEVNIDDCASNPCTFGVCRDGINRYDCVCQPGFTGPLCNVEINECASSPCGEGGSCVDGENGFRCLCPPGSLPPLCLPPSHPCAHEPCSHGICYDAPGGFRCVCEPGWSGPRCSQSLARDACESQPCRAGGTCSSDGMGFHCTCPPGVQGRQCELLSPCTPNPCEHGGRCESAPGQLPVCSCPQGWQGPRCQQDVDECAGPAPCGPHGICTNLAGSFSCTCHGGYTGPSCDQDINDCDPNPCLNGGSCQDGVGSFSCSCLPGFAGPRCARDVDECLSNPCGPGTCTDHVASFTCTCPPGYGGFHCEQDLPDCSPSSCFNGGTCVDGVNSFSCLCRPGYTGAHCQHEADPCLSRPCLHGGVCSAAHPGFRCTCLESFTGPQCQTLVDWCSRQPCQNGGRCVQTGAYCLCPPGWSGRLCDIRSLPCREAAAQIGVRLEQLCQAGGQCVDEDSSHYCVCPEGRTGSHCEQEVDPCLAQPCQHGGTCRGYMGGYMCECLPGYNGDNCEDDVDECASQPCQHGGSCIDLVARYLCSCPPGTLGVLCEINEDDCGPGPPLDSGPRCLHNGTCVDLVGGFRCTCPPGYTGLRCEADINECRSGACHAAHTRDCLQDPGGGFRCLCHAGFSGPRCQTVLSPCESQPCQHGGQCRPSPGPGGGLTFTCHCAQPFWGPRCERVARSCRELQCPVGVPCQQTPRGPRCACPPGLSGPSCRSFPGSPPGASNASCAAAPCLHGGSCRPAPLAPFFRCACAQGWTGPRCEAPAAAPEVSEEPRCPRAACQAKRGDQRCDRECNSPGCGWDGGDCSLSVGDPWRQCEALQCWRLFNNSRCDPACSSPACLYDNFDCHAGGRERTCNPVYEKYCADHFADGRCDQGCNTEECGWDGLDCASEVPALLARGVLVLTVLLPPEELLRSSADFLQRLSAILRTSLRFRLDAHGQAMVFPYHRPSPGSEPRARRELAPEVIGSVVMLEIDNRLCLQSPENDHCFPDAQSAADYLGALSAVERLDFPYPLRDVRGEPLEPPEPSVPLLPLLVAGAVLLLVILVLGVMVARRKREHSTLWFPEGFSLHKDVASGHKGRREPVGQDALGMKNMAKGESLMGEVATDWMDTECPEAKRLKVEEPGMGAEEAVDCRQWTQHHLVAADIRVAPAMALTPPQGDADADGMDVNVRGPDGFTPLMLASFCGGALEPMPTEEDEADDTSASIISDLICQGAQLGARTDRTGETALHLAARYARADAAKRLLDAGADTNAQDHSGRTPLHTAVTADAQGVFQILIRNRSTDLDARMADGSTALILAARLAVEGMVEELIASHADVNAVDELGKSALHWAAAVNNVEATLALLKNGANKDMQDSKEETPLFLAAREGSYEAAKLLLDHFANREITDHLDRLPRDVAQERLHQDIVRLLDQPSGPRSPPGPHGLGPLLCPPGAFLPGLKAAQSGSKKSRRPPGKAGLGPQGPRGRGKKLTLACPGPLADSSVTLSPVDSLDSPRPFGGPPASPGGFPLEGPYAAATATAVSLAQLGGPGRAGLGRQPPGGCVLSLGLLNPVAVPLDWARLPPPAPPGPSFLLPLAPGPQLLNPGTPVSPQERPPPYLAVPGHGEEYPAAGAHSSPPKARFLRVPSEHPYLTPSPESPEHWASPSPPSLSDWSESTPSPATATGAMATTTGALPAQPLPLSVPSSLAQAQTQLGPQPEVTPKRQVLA

[20] = probe aEGFR binding to arrayed compounds – biochemical, biotinylated probe, 635/667 nm fluorescence, primary screen (AID 1097); details: small-molecule microarray, higher = more signal;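 further: probe is a biotinylated anti-EGFR antibody binding compounds printed on slides; score combines fluorescence near 667 nm and signal to noise of each spot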

SMILES | composite z-score [1] | composite z-score [2] | composite z-score [3] | composite z-score [4] | composite z-score [5] | composite z-score [6] | composite z-score [7] | z-score [8] | composite z-score [9] | composite z-score [10] | composite z-score [11] | z-score [12] | z-score [13] | z-score [14] | composite z-score [15] | z-score [16] | composite z-score [17] | composite z-score [18] | composite z-score [19] | composite z-score [20]
C#CCCCON=C1C[C@@H](O)[C@@H](O)[C@@H]2[C@@H]3C(=O)N(c4cccc(Oc5ccccc5)c4)C(=O)[C@@H]3CC[C@H]12 | -0.2 | 0.744 | -0.129 | -0.264 | -0.87 | 0.248 | 0.425 | 1.2 (inactive) | -0.464 | -0.0193 | -0.684 | 0.74 (inactive) | 0.202 (inactive) | -0.284 (inactive) | -0.204 | 0.676 (inactive) | -0.172 | -0.738 | -0.581 | -0.213
CC(CCN1CCc2nc(-c3ccccc3)c(-c3ccccc3)cc2C1)=NOC[C@@H](O)COCc1ccco1 | -0.278 | 0.424 | -0.0598 | 0.111 | 0.303 | 0.268 | 0.792 | 0.515 (inactive) | -0.0187 | -0.261 | 0.651 | -0.544 (inactive) | -1.45 (inactive) | -3.75 (inactive) | 0.0955 | 0.845 (inactive) | -0.176 | 0.806 | 0.481 | -0.083
C[C@@H](c1ccccc1)N1C(=O)[C@H]2[C@H]3[C@H](O)[C@H](O)CC(=NO[C@@H]4O[C@H](CO)[C@@H](O)[C@H](O)[C@H]4O)[C@H]3CC[C@H]2C1=O | -0.528 | -0.0577 | -0.0291 | 0.303 | 0.473 | 0.0437 | 0.343 | -0.412 (inactive) | 0.0934 | -0.0383 | -0.997 | -0.264 (inactive) | 1.06 (inactive) | 0.749 (inactive) | 0.288 | 0.466 (inactive) | -0.0928 | 0.587 | 0.675 | -0.0223
CC(C)(C)N1C(=O)[C@H]2[C@H]3[C@H](O)C=CC(=O)[C@@H]3CC[C@H]2C1=O | -0.623 | 0.0741 | -0.132 | 0.412 | 0.437 | -0.261 | 0.368 | -0.757 (inactive) | 0.229 | 0.0251 | -0.832 | 0.985 (inactive) | 0.632 (inactive) | 1.12 (inactive) | -0.117 | 0.208 (inactive) | -0.0258 | 0.891 | 0.604 | 0.0469
O=C1CCCC=C1C(O)CCCCBr (stereo not given) | 0.383 | -0.0756 | -0.0695 | 0.0586 | 0.948 | 0.932 | 0.0079 | 6.9 (inactive) | 0.227 | -0.0994 | -0.25 | -3.03 (inactive) | -20.8 (active) | -1.04 (inactive) | 1.7 | 0.518 (inactive) | 0.263 | 1.03 | 0.474 | -0.0742
C#CCCCON=C1C[C@@H](O)[C@@H](O)[C@@H]2[C@@H]3C(=O)N(c4ccc(F)cc4F)C(=O)[C@@H]3CC[C@H]12 | -0.381 | 0.872 | -0.0788 | 0.216 | 0.342 | 0.454 | 0.765 | -1.17 (inactive) | 0.326 | 0.0373 | 1.43 | -0.989 (inactive) | -1.41 (inactive) | -1.5 (inactive) | 2.13 | 0.534 (inactive) | -0.226 | 0.844 | 0.793 | -0.0187
CCc1cc2c(nc1CC)CCN(CCC(C)=NO[C@H](C)c1cn([C@@H]3COC[C@H]3O)nn1)C2 | -0.141 | -0.0699 | -0.0015 | 0.0444 | 0.199 | -0.174 | -0.365 | -0.0345 (inactive) | 0.224 | -0.0994 | -0.104 | 0.485 (inactive) | 0.308 (inactive) | 0.668 (inactive) | -0.179 | -0.216 (inactive) | -0.0936 | 0.0613 | 0.551 | 0.0004
CCOC(=O)[C@H](Cc1ccccc1)NC(=O)CCC1CC(OC(=O)NCCc2ccc(F)cc2)CC2(CCCC(COC(=O)NCCc3ccc(Cl)cc3)O2)O1 (stereo not given in full) | -0.431 | -0.0057 | -0.0523 | 0.248 | 0.622 | 0.843 | 0.872 | 0.301 (inactive) | 0.233 | 0.0623 | 1.13 | 0.154 (inactive) | 1.04 (inactive) | 0.851 (inactive) | 1.83 | 0.822 (inactive) | -0.174 | 0.658 | 0.924 | -0.0687
COCCNC(=O)OCC1CCCC2(CC(OC(=O)NCc3ccc4c(c3)OCO4)CC(CCC(=O)N[C@@H](C)C(=O)OC)O2)O1 (stereo not given in full) | -0.463 | 0.362 | -0.116 | 0.387 | 1.05 | 0.191 | 0.699 | 0.502 (inactive) | 0.171 | -0.0994 | 1.52 | -0.05 (inactive) | 1.02 (inactive) | -0.62 (inactive) | 1.55 | -0.427 (inactive) | -0.161 | 0.54 | 1.1 | -0.0286
COc1ccc(O[C@H]2C=C[C@@H](c3ccccc3)O[C@@H]2COC(=O)CCC(C)=NOC(C)CN2CCCc3nc(C)c(C)cc32)cc1 (stereo not given in full) | -0.451 | -0.395 | -0.062 | 0.623 | 0.571 | 0.858 | 0.967 | -0.863 (inactive) | 0.506 | -0.199 | 1.35 | 0.194 (inactive) | -0.629 (inactive) | -0.0642 (inactive) | 1.36 | 1.43 (inactive) | -0.0345 | 0.755 | 1.01 | -0.0106
